According to publication PMC4336329 (PLoS ONE, 2015):
Hit rate of the full screen: of about 310,000 compounds, about 14,000 (4.5%) showed an effect of 50% or more. The effect is printed as a negative number. The entries come from a sample that favours strong results as a whole.

Target: human ether-à-go-go-related gene (hERG) potassium channel (human, UniProt Q12809)
Test: primary screen, population patch clamp on CHO cells stably expressing hERG; higher = less effect of the substance
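Also: peak tail current of the secondary pulse compared with the same well before compound.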

Sequence of human ether-à-go-go-related gene (hERG) potassium channel (Q12809 whole entry, looked up): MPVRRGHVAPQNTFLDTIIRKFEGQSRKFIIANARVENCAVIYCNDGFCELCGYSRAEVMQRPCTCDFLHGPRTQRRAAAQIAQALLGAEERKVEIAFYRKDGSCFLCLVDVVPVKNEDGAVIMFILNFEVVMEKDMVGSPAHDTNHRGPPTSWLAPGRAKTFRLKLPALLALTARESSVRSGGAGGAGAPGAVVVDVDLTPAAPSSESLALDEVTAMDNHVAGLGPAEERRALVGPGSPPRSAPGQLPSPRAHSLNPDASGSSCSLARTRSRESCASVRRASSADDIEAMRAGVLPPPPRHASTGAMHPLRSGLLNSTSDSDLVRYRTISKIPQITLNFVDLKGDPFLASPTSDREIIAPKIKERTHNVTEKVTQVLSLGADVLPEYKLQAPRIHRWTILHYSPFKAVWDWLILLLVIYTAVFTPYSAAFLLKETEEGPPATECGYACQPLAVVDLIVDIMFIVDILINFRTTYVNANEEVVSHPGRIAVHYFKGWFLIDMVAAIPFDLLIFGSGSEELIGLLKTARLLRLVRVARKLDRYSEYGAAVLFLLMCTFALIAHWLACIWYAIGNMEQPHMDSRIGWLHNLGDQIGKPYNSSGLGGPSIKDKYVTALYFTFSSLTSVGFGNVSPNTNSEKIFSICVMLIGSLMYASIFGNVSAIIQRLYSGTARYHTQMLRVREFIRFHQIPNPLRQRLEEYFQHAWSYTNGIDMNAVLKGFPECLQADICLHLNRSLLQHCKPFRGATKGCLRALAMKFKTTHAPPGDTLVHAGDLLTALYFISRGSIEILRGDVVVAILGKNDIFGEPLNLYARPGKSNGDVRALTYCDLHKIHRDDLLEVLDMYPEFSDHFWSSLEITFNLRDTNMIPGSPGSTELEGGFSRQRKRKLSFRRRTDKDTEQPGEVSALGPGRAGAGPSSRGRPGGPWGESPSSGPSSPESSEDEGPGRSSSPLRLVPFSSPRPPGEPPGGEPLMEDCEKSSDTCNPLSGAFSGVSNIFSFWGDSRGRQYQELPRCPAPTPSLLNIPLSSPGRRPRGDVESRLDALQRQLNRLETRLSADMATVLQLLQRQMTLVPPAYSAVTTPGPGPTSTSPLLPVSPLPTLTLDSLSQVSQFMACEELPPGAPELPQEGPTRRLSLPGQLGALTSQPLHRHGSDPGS

Row | Compound | hERG current change (%, negative = inhibition) at 10uM [%]
1 | N#Cc1nc(-c2ccco2)oc1N1CCN(C(c2ccccc2)c2ccccc2)CC1 | -0.82
2 | Cn1c(=O)c2ccccc2n(CC(=O)NC2CCCC2)c1=O | 9.82
3 | O=C(NCCc1ccccn1)c1ccc(OC2CCN(Cc3ccccn3)CC2)cc1 | 2.88
4 | COc1ccc2nc(C)cc(NCCN3CCOCC3)c2c1 | 15.4
5 | CN1CCN(c2ccc([N+](=O)[O-])cc2/C=N/NC(=O)c2cccc([N+](=O)[O-])c2)CC1 | -54
6 | Clc1ccccc1OCCN1CCCCC1 | -16.2
7 | COc1ccc(NC(C)(C)c2nnnn2-c2c(C)cccc2C)cc1 | -4.2
8 | CC(=O)OCCn1c(C)[n+](CCOC(C)=O)c2cc(Cl)c(Cl)cc21.[I-] | 14.7
9 | CC(=O)CSc1nnc(-c2ccco2)n1-c1ccccc1 | -11.7
10 | O=C(NCc1ccc2c(c1)OCO2)C1CC(=O)N(CCc2ccccc2)C1 (centres unmarked) | 3.54
11 | CC(C)CCNC(=O)c1cc(S(=O)(=O)N2CCc3ccccc32)cn1C | 10.2
12 | CCc1ccc(OCC(=O)NC(=S)Nc2ccc(C)cc2C)c(Br)c1 | 7.39
13 | COc1ccccc1CCNC(C)CCc1ccc(O)cc1 (centres unmarked) | -52.5
14 | Cc1[nH][nH]c(=O)c1C(c1ccc(O)c(Br)c1)c1c(C)[nH][nH]c1=O | 4.34
15 | CCOC(=O)C1(Cc2ccccc2Cl)CCN(C(=O)CCn2ccnc2C)CC1 | -52.6
16 | COc1ccc(OC)c(C2=NOC(C(=O)Nc3cccnc3)C2)c1 (centres unmarked) | -9.42
17 | COCCNC(=O)Cn1cnc2ccc(S(=O)(=O)N3CCC(C)CC3)cc2c1=O | -15.1
18 | CN1CCN(C(=S)SCC(=O)Nc2ccc(Cl)cc2C(=O)c2ccccc2)CC1 | -29.8
19 | CCNC(=S)NNC(=O)c1nn(C)c(C)c1Cl | 19
20 | Cc1cc(NCCCN2CCOCC2)n2nc(C)c(-c3ccccc3)c2n1 | -14.6
21 | O=C(CN1C(=O)c2ccc([N+](=O)[O-])cc2C1=O)NCc1ccco1 | 12.4
22 | O=C(CSc1ncn[nH]1)Nc1ccc(Cl)c(Cl)c1 | 0.453
23 | COc1ccc(N2CCN(C(=O)CNC(=O)Cc3ccccc3)CC2)cc1 | -13.3

Row | Compound | hERG current change (%, negative = inhibition) at 10uM [%]
24 | COc1ccc2cc(CN(CC3CCCO3)S(=O)(=O)c3ccc(C(C)=O)cc3)c(=O)[nH]c2c1 (centres unmarked) | -11.4
25 | CC1CCC(NC(=O)c2cc(C3CC3)nn2-c2ccccc2)CC1 (centres unmarked) | -34.9
26 | CC(=O)Nc1ccc(NC(=O)C(C)Sc2nc3ccccc3c(=O)n2CC2CCCO2)cc1 (centres unmarked) | 7.41
27 | CN1/C(=C/C=C(C#N)C#N)C(C)(C)c2ccccc21 | 14.7
28 | CCOc1[nH]n(-c2ccccc2)c(=O)c1C=NCC(=O)OC | -18.8
29 | Cc1ccc(C)c(OCc2cc(C(=O)NC3CCN(Cc4ccccc4)CC3)no2)c1 | -41.1
30 | N=c1c(-c2nc3ccccc3[nH]2)cc(C(=O)c2cccs2)nn1-c1ccccc1 | -50.2
31 | C[C@@H](NC(=O)c1nc[nH]c1C(=O)NCc1ccc(CNC(=O)OC(C)(C)C)cc1)c1ccccc1 | 6.47
32 | COc1ccc(CCn2c(=N)c(C(=O)NCCN3CCOCC3)cc3c(=O)n4cccc(C)c4nc32)cc1OC | -97.8
33 | CCOc1ccc(S(=O)(=O)Nc2cc(OC)c(OC)cc2C(=O)O)cc1 | 3.94
34 | Cc1ccc(-n2nnnc2SCC(=O)NNC(=O)c2ccco2)cc1C | 24.3
35 | COc1ccc(Cl)cc1N/C(N)=N/c1nc(C)cc(C)n1 | -84.2
36 | COc1ccc(S(=O)(=O)Nc2ccccc2-c2nc3ccccc3[nH]c2=O)cc1 | -9.79
37 | OCCNCCCCOc1ccc(F)cc1 | 4.18
38 | O=c1ccc2ccccc2n1Cc1cccc(F)c1 | 9.61
39 | O=C(/C=C/c1ccc(Cl)cc1)NC1CCS(=O)(=O)C1 (centres unmarked) | -58.7
40 | c1ccc2c(c1)c1cccc3ccc4cccc2c4c31 | 16.4
41 | Cc1cc(C)cc(NC(=S)N2CCN(S(=O)(=O)c3ccccc3)CC2)c1 | 0.86
42 | COc1ccc(CCC(C)NCC(C)c2ccccc2)cc1 (centres unmarked) | -48.3
43 | CCOc1ccc(OCC)c(S(=O)(=O)N2CCCCC2)c1 | -12.2
44 | COc1ccc(C=O)cc1OS(=O)(=O)c1ccccc1[N+](=O)[O-] | -3.35
45 | COc1ccc(-c2ccoc2)cc1[C@H]1[C@H]2C=CC[C@@H](C)[C@@H]2C(=O)N1Cc1ccccc1 | 1.85
46 | Cc1ccc(S(=O)(=O)N(C)c2ccc(OCC(=O)N3CCCC(C(F)(F)F)C3)cc2)cc1 (centres unmarked) | -39.9

Row | Compound | hERG current change (%, negative = inhibition) at 10uM [%]
47 | O=C(O)c1cccc(CN2C(=O)SC(Nc3ccccc3)C2=O)c1 (centres unmarked) | 2.16
48 | CCOCCCN1CN(Cc2ccccc2)CNC1=S | 14.3
49 | COc1ccc(CC(=O)Nc2cccc(-c3nnc(-c4cccc(C)c4)o3)c2)cc1OC | 11.3
50 | Cc1ccc(C(=O)NC(C)c2ccccc2)cc1S(=O)(=O)N1CCOCC1 (centres unmarked) | -1.39
51 | O=c1[nH]c2ccccc2cc1CN(CC1CCCO1)S(=O)(=O)c1ccc(Cl)cc1 (centres unmarked) | -75.1
52 | S=c1[nH]nc(COc2ccccc2)n1/N=C/c1cccc(Br)c1 | 22.2
53 | COc1ccc(CN2C=C3C(=O)C(C)(OC(=O)C4CCCC4)C(=O)C=C3C=C2c2ccsc2)cc1 (centres unmarked) | -64.4
54 | CSc1ccc(CN(C)C(=O)c2cc(=O)c3ccccc3o2)cc1 | -71.4
55 | CCc1nccn1CCC(=O)N1CCCC(N2CCN(c3cccc(Cl)c3)CC2)C1 (centres unmarked) | -36.1
56 | COc1ccc2c(c1)CC/C(=C\C=C\c1ccccc1OC)C2=O | 8.8
57 | CCOC(=O)C1=C(C)Nc2ccccc2N/C1=N\S(=O)(=O)c1cccc(Cl)c1 | 0.773
58 | CN(C)C1=NCCN1CC1CCCCCC1 | -3.28
59 | O=NNc1nc2ccccc2n1Cc1ccccc1 | -1.83
60 | [N-]=[N+]=NC[C@H](Cc1ccccc1)N1CCN(Cc2ccccc2)CCC1=O | 3.9
61 | COc1ccc(C(=O)Nc2ccc(N3CCN(C)CC3)cc2)cc1[N+](=O)[O-] | -38.5
62 | c1csc(-c2nc(NCCCN3CCOCC3)c3ccccc3n2)c1 | -50.7
63 | CCn1cc(CNC(=O)c2ccc3nc(Cc4ccc(OC)cc4)oc3c2)cn1 | 6.8
64 | CCC(C)[C@H](N)c1nnc(SCC(=O)Nc2cccc(Cl)c2)o1.Cl (some centres unmarked) | -15.6
65 | Cc1nnc(NC(=O)CSc2ccc(-c3ccco3)nn2)s1 | 9.75
66 | O=C(Nc1cc(Cl)ccc1-n1cncn1)c1ccc([N+](=O)[O-])s1 | -27.9
67 | COc1ccccc1C(=O)NC(C)c1ccccc1 (centres unmarked) | 18.6
68 | CCOc1ccc(C(=O)CN2CCN(S(=O)(=O)c3ccc(F)cc3)CC2)cc1 | -63
69 | Cn1c(SCC(=O)NNC(=O)c2ccc(Br)cc2)nnc1-c1cccnc1 | 25.6

Row | Compound | hERG current change (%, negative = inhibition) at 10uM [%]
70 | c1ccc(N(c2ccccc2)c2nc(-n3ccnc3)nc(-n3ccnc3)n2)cc1 | -24.2
71 | COC(=O)c1nn(-c2ccc(-c3ccccc3)cc2)cc1O | -3.85
72 | COc1ccc(C2=NCC(CSc3nccc(=O)[nH]3)S2)cc1 (centres unmarked) | 1.52
73 | Cc1nc2cc(NS(=O)(=O)c3ccccc3)ccc2n1C | 9.21
74 | COc1ccc(C2=CSC3=NCCN23)cc1Cl | -2.92
75 | Nc1nc(CN2CCN(Cc3ccccc3)CC2)nc(Nc2ccc3c(c2)OCCO3)n1 | -74.8
76 | O=C(Cn1nc(-c2ccccc2)ccc1=O)N1CCOCC1 | -6.25
77 | COc1ccc(CN2CC(=O)N(c3ccc(C)c(C)c3)C2=S)cc1OC | 12.2
78 | CCN(Cc1ccc(C#CCCO)cc1)CC1CCCN(CCc2cccc(OC)c2)C1 (centres unmarked) | -58.5
79 | Cc1ccc(-c2csc(NC(=O)c3ccccc3Cl)c2C(=O)O)cc1 | 20.8
80 | Cc1cc(C(=O)CSc2nc(N)cc(=O)[nH]2)c(C)n1CCc1ccc(F)cc1 | 1.93
81 | O=C(COC(=O)c1ccc(O)cc1)NC1CCCCCC1 | 7.22
82 | COc1cccc(/C=C2\SC(=S)N(CCC(=O)NNC(=O)c3ccccc3OC)C2=O)c1 | 18.5
83 | COc1cc(NC(=O)c2cccc(C)c2)c(OC)cc1NC(=O)CN1CCOCC1 | -3.88
84 | O=C(Nc1ccnn1C1CCN(Cc2cccc(OCCO)c2)CC1)C1CC1 | 0.219
85 | O=C(Cc1ccccc1[N+](=O)[O-])N1CCN(c2ccccc2F)CC1 | 3.23
86 | O=C(c1cccc([N+](=O)[O-])c1)N1CCN(Cc2ccccc2)CC1 | -9.31
87 | N#CC(C(=O)OC1CCCCC1)c1nc2ccccc2nc1N1CCOCC1 (centres unmarked) | -36.8
88 | C[N+]1(CCCCSc2ccc(O)cc2)CCCCC1.[I-] | -51.7
89 | O=C(CSc1nc2ncccc2[nH]1)NC1CCCC1 | 7.42
